Where two headings read alike, the source gives them in different places. Screen size: about 13,000 compounds; about 3,200 (25%) showed an effect of 50% or more. The list shows a part of the results.
Tested on: P. falciparum stage V gametocytes
Design: BacTiter-Glo ATP luminescence viability of purified stage V gametocytes in 384-well plates, per cent inhibition versus DMSO
Details: 48 h, 5 µM, inhibitor

Row | Structure (SMILES) | % Inhibition | % Inhibition (% Inhibition)
1 | O=C(Nc1ccnc(N2CCCN(Cc3cccc(O)c3)CC2)c1)c1ccc(F)cc1 [TCMDC-134961] | -9.577% | 
2 | OC1CCCN(Cc2ccc(-c3cccc(-c4nc5ccc(F)cc5[nH]4)c3)cc2)C1 (centres unmarked) [TCMDC-133815] | -14.67% | 
3 | N#Cc1ccc(-c2ccc(C(=O)NCCCCN3CCC(c4nc5ccccc5[nH]4)CC3)cc2)cc1 [TCMDC-133362] | 24.39% | 
4 | CC[C@H]1CN2CC[C@H]1C[C@H]2[C@H](O)c1cc(N2CCCC(C(=O)N(CC)CC)C2)nc2ccc(OC)cc12 (some centres unmarked) [TCMDC-141434] | 46.24% | 
5 | CSc1nccc(-c2ccc(S(=O)(=O)NC3CCC(CN4CCC(c5c[nH]c6ccccc56)CC4)CC3)s2)n1 (centres unmarked) [TCMDC-131236] |  | 106.4%
6 | Cc1ccc(-c2nc(N3CCN(C(=O)c4ccco4)CC3)c3ccc(Cl)cc3n2)cc1 [TCMDC-124781] | 24.46% | 
7 | CCOC(=O)c1ccc(NC(=O)N(Cc2ccc(-c3ccc(CN4CCNCC4)cc3)cc2)Cc2cccnc2)cc1 [TCMDC-139650] | 18.76% | 
8 | c1ccc(-c2[nH]c3ccccc3c2CN2CCC(N3CCCCC3)CC2)nc1 [TCMDC-141636] | 54.53% | 
9 | CCOc1ccc2nccc([C@@H](O)[C@@H]3C[C@@H]4CCN3C[C@@H]4CC)c2c1 [TCMDC-123483] |  | -64.91%
10 | CCCCc1ccc(C(=O)Nc2ccc3nc(N4CCN(C)CC4)cc(C)c3c2)cc1 [TCMDC-125570] | -31.24% | 
11 | CS(=O)(=O)c1ccc(CCNCc2ccc(-c3ccc(CNC4Cc5ccccc5C4)cc3)nc2)cc1 [TCMDC-141615] | 5.211% | 
12 | Cc1ccc(NC(=O)c2ccc3ncccc3c2)cc1OC1CCN(Cc2ccc(F)cc2)C1 (stereo not drawn) [TCMDC-133759] | -2.086% | 
13 | CCc1ccc(CN2CCC(C(=O)Nc3ccc(-c4nc5ccccc5[nH]4)cc3)CC2)o1 [TCMDC-124686] | -27.59% | 
14 | CSc1nccc(-c2ccc(S(=O)(=O)NC3CCC(CN4CCC(c5c[nH]c6ccccc56)CC4)CC3)s2)n1 (centres unmarked) [TCMDC-131237] |  | 110.6%
15 | CN(C)Cc1ccc(-c2cccc(NC(=O)c3cccc(Cl)c3)c2)cc1 [TCMDC-132644] | -4.056% | 
16 | COc1ccc(Br)cc1/C=C/C(=O)Nc1ccc(C2CCCN(C)C2)cc1 (centres unmarked) [TCMDC-133712] | 9.818% | 
17 | Cc1cc(N[C@@H](Cc2ccccc2)C(=O)NCCc2ccccc2)nc(NCCc2ccc(F)cc2)n1 [TCMDC-134867] | 49.67% | 
18 | CN(C)CCC1CCN(CCS(=O)(=O)c2cccc(Nc3ccc(-c4ccsc4)cn3)c2)CC1 [TCMDC-134377] | 15.01% | 
19 | O=C(NCCCCCN1CCC(c2c[nH]c3ccccc23)CC1)Nc1ccc(I)cc1 [TCMDC-139165] | -24.33% | 
20 | Nc1ncc(-c2cccc(OCc3ccccc3)c2)cc1-c1nnc2ccc(Cl)nn12 [TCMDC-134853] | -7.115% | 
21 | c1ccc([C@H]2CN3CCSC3=N2)cc1 [TCMDC-125847] | 1.326% | 
22 | N#Cc1c(Cl)cccc1Oc1ccc(S(=O)(=O)NC2CCC(CN3CCC(c4c[nH]c5ccccc45)CC3)CC2)cc1 (centres unmarked) [TCMDC-140175] |  | 1.176%

Row | Structure (SMILES) | % Inhibition | % Inhibition (% Inhibition)
23 | O=C(NCCc1cccc(F)c1)c1cc(Br)cc(N2CCN(c3ccncc3)CC2)c1 [TCMDC-135145] | 3.253% | 
24 | c1ccc2[nH]c(-c3ccc(-c4ccc(CN5CCCCC5)cc4)cc3)nc2c1 [TCMDC-133906] | 32.64% | 
25 | CCCc1cc2c3c(N)nc(N)nc3ccc2n1CC [TCMDC-137946] | 108% | 
26 | CC(C)(C)c1ccc(NC(=O)c2ccc(CN3CCCN(Cc4cccc(F)c4)CC3)cc2)cc1 [TCMDC-136431] | -15.47% | 
27 | Cc1cccc2c3c([nH]c12)C1(CCN(CCc2ccccc2)CC1)NC(C(=O)NCc1ccccc1)C3 (centres unmarked) [TCMDC-141245] | -39.36% | 
28 | O=C(Nc1ccc(F)c(C(F)(F)F)c1)NC1CCN(CCCCCNC(=O)C2CC2c2ccc(Cl)c(Cl)c2)CC1 (stereo not drawn) [TCMDC-136259] | 97.75% | 
29 | O=C(CC(=O)C(F)(F)F)c1ccccc1[N+](=O)[O-] [TCMDC-125884] | 22.33% | 
30 | Cc1cc(N[C@@H](Cc2ccccc2)C(=O)NCc2cccc(F)c2)nc(Nc2ccccc2)n1 [TCMDC-134857] | -8.236% | 
31 | COc1ccc(CN2CCN(CCOC(c3ccccc3)c3ccccc3)CC2)c(O)c1 [TCMDC-135693] | 26.17% | 
32 | Oc1ccc(-c2ccccc2)cc1CN1CCCCC1 [TCMDC-125510] | 85.49% | 
33 | CCCCNC(=O)[C@@H](NC(=O)c1ccc(O)c(-c2ccc(Cl)c(Cl)c2)c1)C(C)C [TCMDC-140839] | 36.3% | 
34 | FC(F)(F)c1ccc(CNCC2CCN(Cc3ccc4c(c3)OCO4)CC2)cc1 [TCMDC-141674] | 9.475% | 
35 | Clc1ccc(Nc2nc3ccc(Cl)cc3nc2Nc2ccc(Cl)cc2)cc1 [TCMDC-137772] | 143.7% | 
36 | Cc1ccc(NC(=O)Nc2cccc(Cl)c2)cc1-c1ccc(C(=O)Nc2ccncc2)cc1 [TCMDC-133699] | 10.77% | 
37 | CC(C)n1c(C(C)(C)C)cc2c3c(N)nc(N)nc3ccc21 [TCMDC-137311] | 32.82% | 
38 | Cn1c(Cc2ccccc2)nnc1Sc1ccc(C#N)c([N+](=O)[O-])c1 [TCMDC-135608] | 73.99% | 
39 | CC(=O)Nc1ccc(CN2CCC(NC(=O)c3cc(-c4ccc(N(C)C)cc4)cs3)C2)cc1 (stereo not drawn) [TCMDC-134477] | 92.99% | 
40 | CN1CCN(CC(=O)Nc2ccc(-c3ccc(-c4nc5cc(C(F)(F)F)ccc5[nH]4)s3)cc2)CC1 [TCMDC-136976] | 14.59% | 
41 | N=C(N)c1nc2ccccc2s1 [TCMDC-123945] | 9.097% | 
42 | O=C(/C=C/c1cccc(F)c1)NC1CCC(CN2CCC(c3c[nH]c4ccccc34)CC2)CC1 (centres unmarked) [TCMDC-139713] |  | 90.71%
43 | CCN(CC)CCN(Cc1ccc(-c2ccc(Cl)s2)cc1)C(=O)Cn1c(CCc2cccc(F)c2F)nc(=O)c2ccccc21 [TCMDC-141229] | 28.5% | 
44 | CC(C)(C)c1ccc(CNC(=O)/C=C/c2ccc(-c3nc4ccc(C(C)(C)C)cc4[nH]3)cc2)cc1 [TCMDC-140459] | 15.07% | 

Row | Structure (SMILES) | % Inhibition | % Inhibition (% Inhibition)
45 | CCn1c2c(c(=N)c3ccccc31)CCC2 [TCMDC-125756] | -4.824% | 
46 | CCNC(=O)N1CCN(c2nc(-c3ccccc3)nc(COC)c2Cc2ccc(C)cc2)CC1 [TCMDC-124783] | 37.5% | 
47 | Fc1ccc(OC2CN(c3nccc(NCc4ccccc4Cl)n3)C2)cc1 [TCMDC-135110] | 91.97% | 
48 | Cc1ccc(/C=C/C(=O)NC2CCC(CN3CCC(c4c[nH]c5ccccc45)CC3)CC2)cc1C (centres unmarked) [TCMDC-139769] |  | 39.49%
49 | Cc1cc2nc(-c3ccc(C(=O)NCc4ccc(Cl)c(Cl)c4)cc3)[nH]c2cc1C [TCMDC-140430] | 14.5% | 
50 | COc1ccc2nccc(N3CCCN(CCNCc4ccc5c(n4)NC(=O)CS5)CC3)c2n1 [TCMDC-134640] | 33.98% | 
51 | Clc1ccc(-n2cnc3c(Nc4ccc(Oc5ccccc5)cc4)ncnc32)cc1Cl [TCMDC-138209] | 88.06% | 
52 | COc1ccc(NC(=O)Nc2ccc(-c3ccccc3)cc2)cc1Cn1cnc(N2CCCNCC2)cc1=O [TCMDC-134316] | 22.91% | 
53 | Cc1cc(Nc2ccc(C)c(Cl)c2)n2ncnc2n1 [TCMDC-123501] | -28.24% | 
54 | CC1(C)C=C(c2ccncc2)c2cc(Cl)ccc2O1 [TCMDC-131771] | -9.955% | 
55 | CCCc1cc(C(=O)N[C@@H](Cc2ccccc2)[C@H](O)CNC(C)(C)c2cccc(OC)c2)c(F)c(N2CCCC2=O)c1 [TCMDC-135396] | 48.39% | 
56 | CCOC(=O)c1ccc(NC(=O)Nc2cccc(-c3ccc(-c4nc5cccc(C)c5[nH]4)s3)c2)cc1 [TCMDC-133258] | -27.38% | 
57 | O=C(NCCN1CCC(NC(=O)c2ccc(-c3ccccn3)s2)CC1)c1cccc(C(F)(F)F)c1 [TCMDC-141952] | 4.93% | 
58 | CCN(CC)CCNc1ccnc2[nH]c3ccc(C)cc3c12 [TCMDC-131833] | -0.1276% | 
59 | Cc1cc(C)c(C(=O)Nc2ccc3nc(C)cc(N)c3c2)c(C)c1 [TCMDC-139379] | -0.864% | 
60 | Nc1nc(N)c2c(CCc3ccc4ccccc4c3)cccc2n1 [TCMDC-141975] | -16.21% | 
61 | CO/C(=C\C=C\c1cc2cc(Cl)c(Cl)cc2[nH]1)C(=O)NCCCNCCN(C)c1ccccc1 [TCMDC-139496] | 56.16% | 
62 | COc1cc(Br)c(S(=O)(=O)n2cc(CN3CCC(N)CC3)c3cc(Cl)ccc32)cc1OC [TCMDC-136384] | 95.22% | 
63 | Cc1cccc2[nH]c(-c3cc(-c4cn[nH]c4)cnc3N)nc12 [TCMDC-133561] | -9.324% | 
64 | CN(C)C(CNC(=O)c1cc(-c2ccncc2)c(-c2ccc(NC(=O)Nc3cccc(F)c3)cc2)o1)c1ccccc1 (centres unmarked) [TCMDC-135782] | 6.274% | 
65 | O=C(/C=C/c1cccc(F)c1)NC1CCC(CN2CCC(c3c[nH]c4ccccc34)CC2)CC1 (centres unmarked) [TCMDC-139698] |  | 74.99%

From paper PMC4552634, “A New Set of Chemical Starting Points with Plasmodium falciparum Transmission-Blocking Potential for Antimalarial Drug Discovery” (PLoS ONE, 2015)
